Screens: PubChem, National Center for Advancing Translational Sciences (NCATS)
G9a block: qHTS Assay for Inhibitors of Histone Lysine Methyltransferase G9a. actives 8.8% (n = 350,000). AID 504332, 2011. Potency, µM (highest dose often 102 µM), inactives show at the top dose activity, negative = inhibition, usual class: inhibitors. Histone-lysine N-methyltransferase EHMT2 (Homo sapiens), Q96KQ7. G9a H3K9 monomethylation, AlphaScreen, 2 h; note: potency is the fitted concentration of half-maximal effect; % is set by controls: 0 for no effect and ±100 for the full control effect; nearly all actives have a fitted effect of over 75% in size
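G9a (20 nM) was preincubated 15 min with compound, then reacted 2 h at room temperature with 500 nM biotin-H3K9 peptide and 20 µM SAM. Monomethyl-H3K9 detected by AlphaScreen using anti-H3K9me1 antibody.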
PLK1 PBD inh: qHTS for Inhibitors of PLK1-PDB (polo-like kinase 1 - polo-box domain): Primary Screen. Potency, µM, for the others: max response, negative = inhibition, hits mostly inhibitors. actives 2.8% (n = 360,000). Plk1 PBD binding of FITC phosphopeptide, fluorescence polarization. Serine/threonine-protein kinase PLK1 (Homo sapiens), P53350; note: potency is the fitted concentration of half-maximal effect; series mostly up to about 57 µM; % is set by controls: 0 for no effect and ±100 for the full control effect; nearly all actives have a fitted effect of over 65% in size
Target sequence (P53350 whole entry, looked up, the tested form may be a part): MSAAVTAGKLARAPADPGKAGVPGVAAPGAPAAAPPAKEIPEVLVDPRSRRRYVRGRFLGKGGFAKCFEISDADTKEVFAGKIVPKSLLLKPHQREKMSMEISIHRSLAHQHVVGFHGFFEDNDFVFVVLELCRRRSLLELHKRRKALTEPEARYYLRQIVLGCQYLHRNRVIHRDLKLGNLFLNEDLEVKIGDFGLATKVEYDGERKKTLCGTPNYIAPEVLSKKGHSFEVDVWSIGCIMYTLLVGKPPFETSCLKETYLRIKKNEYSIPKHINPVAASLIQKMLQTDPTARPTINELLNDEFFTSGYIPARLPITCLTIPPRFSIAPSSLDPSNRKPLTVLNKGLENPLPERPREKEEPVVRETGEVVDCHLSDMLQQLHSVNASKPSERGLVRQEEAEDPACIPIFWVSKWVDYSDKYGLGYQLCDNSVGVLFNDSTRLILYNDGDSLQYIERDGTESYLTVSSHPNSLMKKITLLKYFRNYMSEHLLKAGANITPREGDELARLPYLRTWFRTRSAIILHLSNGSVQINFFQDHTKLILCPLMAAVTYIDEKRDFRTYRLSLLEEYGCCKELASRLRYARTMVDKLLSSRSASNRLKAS
JMJD2A Tudor: qHTS Assay for Inhibitors of JMJD2A-Tudor Domain. Lysine-specific demethylase 4A (Homo sapiens), O75164. AlphaScreen JMJD2A-Tudor / H3K4me3 peptide binding. Potency, µM (series often up to 114 µM), inactives show at the highest dose activity change, negative = inhibition, hits mostly inhibitors. actives 4.4% (n = 390,000); note: potency is the fitted concentration of half-maximal effect; % is set by controls: 0 for no effect and ±100 for the full control effect; nearly all actives have a fitted effect of over 50% in size
HP1b chromo inh: HTS for Inhibitors of HP1-beta Chromodomain Interactions with Methylated Histone Tails. actives 0.56% (n = 390,000). Potency, µM (series often up to 114 µM), for the others: top-dose activity change, negative = inhibition, hits mostly inhibitors. Chromobox protein homolog 1 (Homo sapiens), P83916. AID 540317, 2011. AlphaScreen HP1-beta / biotin-H3K9me3 peptide binding; note: potency is the fitted concentration of half-maximal effect; nearly all actives have a fitted effect of over 70% in size
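AlphaScreen: HP1-beta (50 nM) preformed 30 min with biotin-H3(1-18)K9me3 peptide (50 nM) in PBS pH 7.4, 0.01% Tween-20. Compound added for 30 min at RT, then streptavidin donor/nickel chelate acceptor beads (10 ug/mL) for 30 min.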
BAZ2B inh: qHTS Assay for Inhibitors of BAZ2B | Potency, µM (titrated, usually from 114 µM), for the others: at the top dose activity change, negative = inhibition, actives largely listed as inhibitors | AlphaScreen BAZ2B-H3K14Ac peptide displacement | Bromodomain adjacent to zinc finger domain protein 2B (Homo sapiens), Q9UIF8 | AID 504333, 2011 | actives 4.4% (n = 360,000); note: potency is the fitted concentration of half-maximal effect; % is set by controls: 0 for no effect and ±100 for the full control effect; nearly all actives have a fitted effect of over 60% in size
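In this displacement format the biotinylated H3(5-23) peptide acetylated at Lys14 serves as ligand at 50 nM, with BAZ2B at 50 nM in PBS pH 7.4 containing 0.01% Tween-20. Donor and acceptor beads are 10 ug/mL final.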
PI5P4Ka inh: qHTS for Inhibitors of phosphatidylinositol 5-phosphate 4-kinase (PI5P4K); Phosphatidylinositol 5-phosphate 4-kinase type-2 alpha (Homo sapiens), P48426; PI5P4Kalpha enzyme, ADP-Glo luminescence, 60 min; stronger effect = lower value; max response, %; actives 1.2% (n = 330,000); active = max response of -50% or lower; inconclusive = between -30% and -50%; inactive = -30% or higher; note: value at the top dose of about 77 µM; % is set by controls: 0 for no effect and ±100 for the full control effect
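Enzyme plus substrate dispensed, test compounds pinned in, then ATP (5 microM final) added. After 60 min at RT, ADP-Glo reagent 1 for 45 min and reagent 2 for 30 min preceded luminescence imaging.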
Numbers without * were called inactive; ? = inconclusive; / = no result given; ! = not active in a repeat; [ ] = another dose, or the depositor's remark. A selection: hits, their analogues and other compounds. The true share with any hit is near 12%. Unless noted, calls come from the whole dose curve; as a rule, active = well fitted curve in the direction sought with a large enough effect; inconclusive = small, poorly fitted or top-dose-only effect, or another doubt; inactive = no such curve, though single readings can be large; an effect the other way counts as inactive or inconclusive.

SMILES | G9a block | PLK1 PBD inh | JMJD2A Tudor | HP1b chromo inh | BAZ2B inh | PI5P4Ka inh
CC(C)C[C@@H](CNCC(=O)[C@H](CC(C)C)NC(=O)c1[nH]cnc1C(=O)N[C@@H](C)CN)NC(=O)c1nc[nH]c1C(=O)N[C@@H](CC(C)C)C(=O)O | / | 27µM* | 56µM* | 41% | / | ?
CN(C)S(=O)(=O)c1cccc(COC(=O)c2cc([N+](=O)[O-])ccc2N2CCOCC2)c1 | 56µM* | -5% | -25% | -1% | -3% | -1
ON=C1c2cc(OCCN3CCCCC3)ccc2-c2ccc(OCCN3CCCCC3)cc21 | / | 19µM* | ? | -4% | ? | -14
Nc1sc2c(c1C(=O)NC1CCS(=O)(=O)C1)CCC2 (stereo not drawn) | 7.1µM* | 17µM* | 7%[11.4 µM] | 7% | -36% | -27
O=C(N=Nc1c(O)[nH]c2ccc(F)cc12)C1COc2ccccc2O1 (stereo not drawn) | -2% | 27µM* | ? | -10% | -19% | -15
S=c1nc(-c2ccccc2)[nH]n1-c1ccccc1 | ? | 0% | 22µM* | ? | -37% | /
CN(c1nnc(N)s1)C1CCCCC1 | 40µM* | -13% | -1% | 41% | -1% | -3
COc1ccc(NC(=O)CCc2c(C)nc3c(-c4ccc(F)cc4)c(C)nn3c2C)c(OC)c1 | -26%[59 µM] | / | -1% | 33% | -3% | /
CC(=O)NCCNC(=O)c1ccc(Sc2ccccc2)c([N+](=O)[O-])c1 | -11%[59 µM] | -3% | -22% | 35% | -29% | 4
CCN(CC)c1ccc(NC(=O)c2ccc(Br)o2)c(C)c1 | ? | -1% | 56µM* | ? | 40µM* | /
Cc1nc(C)c(-c2csc(Nc3ccc(S(N)(=O)=O)cc3)n2)s1 | ? | -7% | -15% | 35% | -16% | 4
Clc1ccccc1CNCc1ccc2c(c1)OCO2 | / | -15% | / | / | / | -3
COc1cc(CN2CCc3c([nH]c4ccccc34)C2)cc(OC)c1 | 32µM* | 8.4µM* | 7.9µM* | ? | 35µM* | -13
COc1cccc(C(=O)N2CCC[C@H]2C(=O)N2CCC[C@H]2C(=O)N[C@H](C)c2ccccc2)c1 | / | -6% | / | / | / | 1
Nc1nc(SCc2nnc(SCC(=O)O)n2-c2ccccc2)nc2sc3c(c12)CCCC3 | 79µM* | -27% | -31% | 14% | -32% | -27
COC(CNS(=O)(=O)c1cc2c3c(c1)CCN3C(=O)CC2)OC | 10% | 21µM* | -29% | 1% | -6% | -16
COCCn1c(=O)c(C)nc2cnc(Oc3cccc(Cl)c3)nc21 | 0%[0.501 µM] | / | / | / | / | /
COc1ccccc1Nc1nc(NCc2ccco2)c2ccccc2n1 | 50µM* | 8% | -31% | 11% | ? | -6
